Test results: PubChem BioAssay AID720706 (Broad Institute, 2013)
Among all 350,000 compounds or so, about 5,500 (1.6%) were called active.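 How the source made its calls: active means significant combined selectivity score with lowered wild-type GFP, culture density cut under 30%, mutant RFP and density less affected; inactive means any of these conditions unmet.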 For the sample, actives were picked, then their nearest neighbours and some compounds at random.

Experiment: reduced GFP signal of wild-type E. coli, primary screen, bacterial rRNA inhibitor project, GFP/RFP fluorescence, OD600, single point (AID 720706)
Details: E. coli WT GFP vs humanized-ribosome RFP mutants, 24 h; GFP signal change (wild-type ribosome): stronger effect = lower value, DMSO median 0, no signal -100; OD600 change: measured here: OD600 growth, DMSO median 0, no signal -100; RFP signal change: measured here: RFP humanized mutant strains, DMSO median 0, no signal -100, concentration not given here

SMILES	GFP signal change (wild-type ribosome)	OD600 change [%]	RFP signal change [%]
CC(C)(C)NC(=O)NC(=O)COC(=O)Cc1c(F)cccc1Cl	-13.1% (inactive)	-4.75	3.43
O=C(Cc1ccc(Cl)cc1)c1ccccc1	3.35% (inactive)	2.91	-5.05
COc1ccc(/C(C)=N/NC(=O)CCC(=O)Nc2ccc(Cl)cc2Cl)c(OC)c1	-6.41% (inactive)	-4.28	3.43
O=C(NC1CCCC1)[C@H]1[C@H](CO)[C@H]2Cn3c(cccc3=O)[C@H]2N1C(=O)NC1CCCC1	6.01% (inactive)	13.7	-2.22
O=C(COc1ccc(Cl)cc1)NC(=S)Nc1ccccc1N1CCOCC1	-9.68% (inactive)	-9.44	-2.65
Cc1noc(C)c1S(=O)(=O)Nc1ccc2c(c1)C(=O)N([C@@H](C)CO)C[C@@H](C)[C@H](CN(C)C(=O)NC(C)C)OCCCC[C@@H](C)O2	4.36% (inactive)	7.55	-2.26
O=S1(=O)CCOC[C@H](Cc2ccccc2)N1Cc1ccccc1Br	-13.5% (inactive)	-12.2	-2.23
O=S(=O)(c1ccccc1)N1CCc2ccccc21	3.46% (inactive)	1.07	1.3
N#C[C@H]1[C@H](c2ccccc2-c2ccc(F)cc2)[C@H](CO)N1C(=O)Cc1ccncc1	-3.78% (inactive)	7.17	-0.986
COc1ccc(NC(=O)Nc2ccc3c(c2)C(=O)N([C@H](C)CO)C[C@@H](C)[C@H](CN(C)C(=O)Cc2ccccc2)OCCCC[C@H](C)O3)cc1	-0.637% (inactive)	-0.596	2.91
CCOC(=O)C(=Cc1ccccc1OC)C(=O)OCC	-1.94% (inactive)	-6.41	-3.6
Cc1ccc(S(=O)(=O)N(C)C[C@H]2Oc3c(NS(=O)(=O)c4cn(C)cn4)cccc3C(=O)N([C@@H](C)CO)C[C@H]2C)cc1	4.44% (inactive)	5.92	-0.801
O=[N+]([O-])c1cccc(/C=N/Nc2ncc(Br)cn2)c1	14.8% (inactive)	23.4	1.61
CNC[C@@H]1Oc2ccc(N(C)C)cc2CC(=O)N(C)C[C@@H]1C	-0.679% (inactive)	1.44	-1.38
CCc1cc(C(=O)OC)c(NC(=O)CC2Sc3ccc(C(F)(F)F)cc3NC2=O)s1 (stereo unspecified)	0.188% (inactive)	4.88	-2.55
Cc1ccc(C(=O)OCC(=O)NCc2cc(C)c(O)c(C)c2)cc1S(=O)(=O)N1CCCCC1	-24.5% (active)	-17	-2.51

SMILES	GFP signal change (wild-type ribosome)	OD600 change [%]	RFP signal change [%]
C[C@@H]1CN([C@@H](C)CO)C(=O)c2cc(NC(=O)Nc3ccc(C(F)(F)F)cc3)ccc2O[C@@H]1CN(C)Cc1ccncc1	8.75% (inactive)	-38.7	31.2
O=S(=O)(NC1CC2CCC1C2)c1ccc(Cl)cc1 (stereo unspecified)	3.91% (inactive)	-2.44	-1.19
CC(C)NC(=O)N(C)C[C@H]1Oc2c(cccc2N(C)C)C(=O)N(C)C[C@H]1C	3.79% (inactive)	5.03	-1.64
CC(C)NC(=O)N(C)C[C@H]1Oc2cc(-c3cncnc3)ccc2S(=O)(=O)N([C@@H](C)CO)C[C@H]1C	3.27% (inactive)	3.02	-2.21
C[C@@H]1CN([C@@H](C)CO)C(=O)c2cc(NS(=O)(=O)c3ccccc3)ccc2O[C@@H]1CN(C)Cc1ccc(C(=O)Nc2ccccc2N)cc1	-20.2% (active)	-5.29	5.46
Cc1ccc(-n2c(SCC(=O)Nc3ncc(Cl)cc3Cl)nc3ccccc32)cc1	-23.3% (inactive)	-16.7	11.6
COc1ccc(C(C)=O)cc1COc1ccc(Cl)c(C)c1	-21% (active)	2.55	1.65
COc1ccccc1C1CCN(C(=S)Nc2ccc(Br)cc2)CC1	-36.8% (active)	-23.8	-10.2
O=C1CN(Cc2ccccc2)C[C@H]2[C@H](c3ccc(-c4ccccc4)cc3)[C@@H](CO)N12	4.87% (inactive)	-18	11.1
CCOC(=O)C1(CCOc2ccccc2)CCN(Cc2cc(OC)cc(OC)c2)CC1	-33.8% (active)	-25.8	-6.01
COCCNC(=O)C[C@H]1C[C@H]2c3cc(NS(C)(=O)=O)ccc3O[C@H]2[C@H](CO)O1	3.03% (inactive)	-0.685	-2.39
Cc1ccccc1-n1nc(SCC(=O)O)sc1=S	-0.028% (inactive)	2.15	5.05
C[C@H]1CN([C@@H](C)CO)C(=O)c2cc(NS(C)(=O)=O)ccc2O[C@@H]1CN(C)S(=O)(=O)c1ccc(Cl)cc1	2.05% (inactive)	0.615	0.846
C[C@H]1CCCCO[C@H](CN(C)Cc2ccccc2)[C@@H](C)CN([C@@H](C)CO)C(=O)c2cc(NS(C)(=O)=O)ccc2O1	2.67% (inactive)	3.64	-3.91
COc1ccc(CN(C)C[C@@H]2Oc3ccc(NC(=O)NC(C)C)cc3C(=O)N([C@@H](C)CO)C[C@H]2C)cc1	1.14% (inactive)	10.5	-0.455
C[C@@H]1CCCCO[C@H](CN(C)S(=O)(=O)c2ccc(Cl)cc2)[C@H](C)CN([C@@H](C)CO)C(=O)c2cc(NS(=O)(=O)c3cn(C)cn3)ccc2O1	-4.15% (inactive)	-10.5	3.24
